From the supplement of paper PMC6555819

How the values were obtained:
Experiment in all cases: PBM binding z-score (relative to random genomic background probes); higher = stronger binding; sequences stand for … in GC…GCGATTGACAGCGTAGAATGAAGG
[1] = system: PPARg:RXRa DBDmut IVT, anti-RXR (DBD mutation: RXRa K156A/R161A, NR concentration 270 nM, RXRa partner concentration 90 nM)
Procedure, shortened: (§1)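 On custom Agilent 4×180K arrays, double-stranded probes with 34-nt variable regions carried direct-repeat seeds, single-nucleotide variants, half-site ablations or random human genomic background. Ligand-free nuclear receptor dimers were applied for 1 h, and binding was read with antibodies against each partner (one per run). Binding z-scores come from regression-normalized fluorescence, with the random background probes as reference.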

[2] = system: PPARg:RXRa IVT, anti-PPARg (NR concentration 270 nM, RXRa partner concentration 90 nM)
Procedure, shortened: as §1

[3] = system: PPARg DBDmut:RXRa IVT, anti-PPARg (DBD mutation: PPARg1 K132A/R137A, NR concentration 270 nM, RXRa partner concentration 90 nM)
Procedure, shortened: as §1

[4] = system: PPARg DBDmut IVT, anti-PPARg (DBD mutation: PPARg1 K132A/R137A, NR concentration 270 nM)
Procedure, shortened: as §1

[5] = system: PPARg homodimer (NR concentration 180 nM)
Procedure, shortened: as §1

[6] = system: PXR:RXRa (NR concentration 270 nM, RXRa partner concentration 90 nM)
Procedure, shortened: as §1

[7] = system: PXR homodimer (NR concentration 270 nM)
Procedure, shortened: as §1

[8] = system: RARa:RXR (NR concentration 270 nM, RXRa partner concentration 90 nM)
Procedure, shortened: as §1

[9] = system: RARa homodimer (NR concentration 270 nM)
Procedure, shortened: as §1

[10] = system: RARb:RXRa (NR concentration 270 nM, RXRa partner concentration 90 nM)
Procedure, shortened: as §1

[11] = system: RARb homodimer (NR concentration 270 nM)
Procedure, shortened: as §1

[12] = system: RARg:RXRa (NR concentration 270 nM, RXRa partner concentration 90 nM)
Procedure, shortened: as §1

[13] = system: RARg homodimer (NR concentration 270 nM)
Procedure, shortened: as §1

[14] = system: RXRa DBDmut IVT, anti-RXR (DBD mutation: RXRa K156A/R161A, NR concentration 90 nM)
Procedure, shortened: as §1

[15] = system: RXRa homodimer (NR concentration 180 nM)
Procedure, shortened: as §1

[16] = system: THRa:RXRa (NR concentration 90 nM, RXRa partner concentration 90 nM)
Procedure, shortened: as §1

[17] = system: THRa homodimer (NR concentration 90 nM)
Procedure, shortened: as §1

[18] = system: VDR:RXRa (NR concentration 270 nM, RXRa partner concentration 90 nM)
Procedure, shortened: as §1

[19] = system: VDR homodimer (NR concentration 270 nM)
Procedure, shortened: as §1

Sequence | PBM binding z-score [1] | PBM binding z-score [2] | PBM binding z-score [3] | PBM binding z-score [4] | PBM binding z-score [5] | PBM binding z-score [6] | PBM binding z-score [7] | PBM binding z-score [8] | PBM binding z-score [9] | PBM binding z-score [10] | PBM binding z-score [11] | PBM binding z-score [12] | PBM binding z-score [13] | PBM binding z-score [14] | PBM binding z-score [15] | PBM binding z-score [16] | PBM binding z-score [17] | PBM binding z-score [18] | PBM binding z-score [19]
TCGAGTAGGTTAGTCGGGGCATTCACCCAACATA | 2.26 | 1.7 | -0.581 | -0.56 | 0.252 | 0.243 | -0.193 | 0.377 | 0.343 | 0.447 | 0.552 | 0.0959 | -0.000869 | 0.343 | 0.097 | 1.31 | 0.381 | 2.41 | 0.754
ATCTCTAGTTAAAGTTCAGTGAAAGATCGATAGA | 0.143 | 0.671 | 0.424 | 1.48 | 2.14 | 2.29 | 2.21 | 1.41 | 2.45 | 2.61 | 2.53 | 1.88 | 2.04 | 1.84 | 1.22 | 0.988 | 0.202 | 1.64 | 2.47
GTACCAAGGTGAATAGGACGTTGATGAGTAGGCG | 1.26 | 1.93 | 0.467 | 0.284 | 0.583 | -0.246 | -0.00267 | -0.0237 | 0.381 | 1.14 | 0.539 | 0.543 | 0.959 | -0.489 | 0.542 | 1.24 | 0.345 | -0.357 | 0.0653
ATCCCTAGGTAAAGATAGTTCAGTGAATGCAAAT | -0.0456 | 0.0928 | 0.379 | 0.507 | 0.544 | 1.12 | 0.666 | 0.665 | 1.04 | 0.863 | 1.19 | 0.428 | 0.526 | 0.103 | 0.295 | 0.844 | 0.169 | 0.829 | 0.524
CGTAGTTGGTCAAGGTCACACACGCTATAGGTAC | 1.92 | 3.93 | 0.825 | 0.313 | 2.32 | 4.02 | 1.11 | 4.18 | 1.01 | 4.18 | 4.23 | 4.34 | 4.9 | 2.14 | 4.06 | 4.05 | 3.89 | 4.2 | 2.45
TTATATAGGTAAAAGGTGAAAGTCGGTGTGGTAA | 7.08 | 6.76 | 2.28 | 1.42 | 2.84 | 1.91 | 0.453 | 3.15 | 1.5 | 1.86 | 1.62 | 2.08 | 0.991 | 0.197 | 2.87 | 1.77 | 0.486 | 1.4 | 0.445
GCTGACAGGTGAAACGCAGGTAACTCAGGGTGGC | 1.22 | 0.804 | -0.781 | -1.24 | -0.522 | -0.223 | -0.797 | 0.499 | -1.1 | 0.773 | 0.252 | 0.825 | 0.362 | -0.702 | 0.505 | 1.27 | -0.547 | -0.355 | -0.647
AGAACGAGGGCAATGAGTTGATAGGACGGGTGGC | 3.48 | 2.09 | 0.826 | 0.0416 | -0.0695 | 1.12 | 5.45 | 0.114 | -0.321 | 2 | 1.01 | 1.22 | 1.39 | 2.23 | 0.869 | 0.954 | -0.116 | 5.22 | 3.01
CCTAGGTGGTCAGGAGGTCACACACCGGATATGA | 0.549 | 3.02 | -0.0513 | -0.161 | 3.26 | 4.04 | 1.33 | 4.78 | 1.85 | 3.71 | 4.34 | 5.44 | 4.63 | 0.00245 | 5.16 | 3.45 | 2.2 | 3.76 | 2.85
TCATACAGGTGAAGGTAACTCAGGTACGCAGTCG | 3.17 | 2.45 | 0.347 | 1.84 | 1.14 | 0.814 | 0.508 | 1.31 | 0.817 | 1.26 | 0.9 | 0.872 | 0.925 | 1.33 | 1.42 | 1.67 | 0.594 | 1.36 | 0.668
AGTCAAAGTTCAGGACGAGGTAACGTACAGCACG | -0.265 | 2.01 | 0.413 | 0.297 | 1.59 | 2.95 | 0.808 | 3.01 | 0.256 | 4.18 | 3.47 | 4.77 | 4.74 | 2.99 | 2.92 | 3.9 | 1.82 | 2.88 | 2.1
GCATATAGGTAATACTAGGTGAAAGTCCGATTGT | 4.82 | 4.2 | 0.862 | 0.925 | 0.614 | 0.155 | 0.151 | 1.1 | 0.695 | 0.113 | 0.423 | 0.466 | 0.359 | 0.563 | 0.745 | 3.45 | 0.246 | 0.212 | 0.235
CGTCCAAGGTCAATGGTCAGTGAAGAGATGACGG | 3.08 | 3.44 | 1.01 | -0.0239 | 2.84 | 3.33 | 1.16 | 3.98 | 0.654 | 5.08 | 4.04 | 5.46 | 6.07 | 3.36 | 4.67 | 3.6 | 2.11 | 3.55 | 2.25
GGCACGAGGGCATTCGAGTTGATAGCATGGCGAT | 1.63 | 0.977 | -1.13 | -1.45 | -0.356 | 3.77 | 1.72 | 0.606 | -0.627 | 1.95 | 0.614 | 1.04 | 1.53 | 3.11 | 0.455 | 3.42 | -0.251 | 3.54 | 3.45
TCTATTAGTTGATTAGGGCAAACGAAACAGCGGA | 1.88 | 1.04 | 0.889 | 1.04 | 0.195 | 0.343 | 0.106 | 0.325 | 0.996 | 0.708 | 0.43 | 0.388 | 0.663 | 0.888 | 0.631 | 0.515 | 0.119 | 0.637 | 0.435
